For 20 sequences, binding signal results are on record in publication PMC3218832.

Targets include RELARELA (p65 homodimer) (Homo sapiens, UniProt Q04206 1-307); p50p50 homodimer (Homo sapiens, UniProt P19838 7-356); RELB subunit;p50 subunit (Homo sapiens;Homo sapiens, UniProt Q01201;P19838 120-401;7-356).
What all share (assay): protein binding microarray; high values mean tight binding
Holding throughout (conditions): dsDNA, one strand shown

The target in a further assay is T1, p52p52 homodimer (Homo sapiens, UniProt Q00653 4-332).
T1 sequence: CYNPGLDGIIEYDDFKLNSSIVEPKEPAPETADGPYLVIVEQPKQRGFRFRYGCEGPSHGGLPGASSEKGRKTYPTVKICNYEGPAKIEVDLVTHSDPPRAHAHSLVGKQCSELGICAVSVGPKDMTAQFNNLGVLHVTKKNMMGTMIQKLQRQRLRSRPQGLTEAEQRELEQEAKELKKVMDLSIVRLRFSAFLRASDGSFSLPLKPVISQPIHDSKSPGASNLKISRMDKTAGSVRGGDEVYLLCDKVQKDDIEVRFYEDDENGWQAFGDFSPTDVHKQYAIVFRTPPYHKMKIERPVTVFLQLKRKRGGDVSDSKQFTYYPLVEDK

Assay [1] addresses RELA (p65) subunit of heterodimer;p50 subunit (Homo sapiens;Homo sapiens, UniProt Q04206;P19838 1-307;7-356).
For assay [2], the target named is RELA (p65) subunit of heterodimer;p52 subunit (Homo sapiens;Homo sapiens, UniProt Q04206;Q00653 1-307;4-332).
For a further assay, the target named is T2, RELB subunit;p52 subunit (Homo sapiens;Homo sapiens, UniProt Q01201;Q00653 120-401;4-332).
T2 sequence 1: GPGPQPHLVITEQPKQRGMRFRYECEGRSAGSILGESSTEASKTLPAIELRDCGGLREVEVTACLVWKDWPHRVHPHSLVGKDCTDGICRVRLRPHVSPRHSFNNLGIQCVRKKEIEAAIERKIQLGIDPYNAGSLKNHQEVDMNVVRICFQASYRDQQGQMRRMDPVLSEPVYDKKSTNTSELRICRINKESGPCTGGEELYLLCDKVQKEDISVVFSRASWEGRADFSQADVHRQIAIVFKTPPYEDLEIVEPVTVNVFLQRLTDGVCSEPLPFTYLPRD
T2 sequence 2: T1 sequence

The target in assay [3] is C-Rel subunit;p50 subunit (Homo sapiens;Homo sapiens, UniProt Q04864;P19838 1-285;7-356).
Assay [4] has as its target T3, C-Rel subunit;p52 subunit (Homo sapiens;Homo sapiens, UniProt Q04864;Q00653 1-285;4-332).
T3 sequence 1: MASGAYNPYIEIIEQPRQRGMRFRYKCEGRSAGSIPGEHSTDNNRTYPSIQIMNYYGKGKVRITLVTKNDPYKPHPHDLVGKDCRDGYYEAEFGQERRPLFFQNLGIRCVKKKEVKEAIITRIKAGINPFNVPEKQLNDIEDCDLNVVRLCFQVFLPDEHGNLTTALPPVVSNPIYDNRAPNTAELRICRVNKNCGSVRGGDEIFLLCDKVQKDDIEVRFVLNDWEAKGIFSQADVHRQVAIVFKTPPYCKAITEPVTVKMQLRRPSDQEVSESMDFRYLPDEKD
T3 sequence 2: T1 sequence

Sequence of RELARELA (p65 homodimer) (Q04206 1-307): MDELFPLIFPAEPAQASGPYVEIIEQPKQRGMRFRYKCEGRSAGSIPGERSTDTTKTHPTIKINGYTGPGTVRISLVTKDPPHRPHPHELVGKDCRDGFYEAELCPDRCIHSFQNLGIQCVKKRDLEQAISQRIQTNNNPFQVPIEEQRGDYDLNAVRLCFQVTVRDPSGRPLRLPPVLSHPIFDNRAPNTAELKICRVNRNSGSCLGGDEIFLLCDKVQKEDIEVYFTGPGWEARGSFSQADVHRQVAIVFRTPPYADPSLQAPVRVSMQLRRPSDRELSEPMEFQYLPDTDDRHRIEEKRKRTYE
Sequence of RELA (p65) subunit of heterodimer;p50 subunit (Q04206 1-307, chain 1 of 2): as the sequence (Q04206 1-307) above
Sequence of RELA (p65) subunit of heterodimer;p50 subunit (P19838 7-356, chain 2 of 2): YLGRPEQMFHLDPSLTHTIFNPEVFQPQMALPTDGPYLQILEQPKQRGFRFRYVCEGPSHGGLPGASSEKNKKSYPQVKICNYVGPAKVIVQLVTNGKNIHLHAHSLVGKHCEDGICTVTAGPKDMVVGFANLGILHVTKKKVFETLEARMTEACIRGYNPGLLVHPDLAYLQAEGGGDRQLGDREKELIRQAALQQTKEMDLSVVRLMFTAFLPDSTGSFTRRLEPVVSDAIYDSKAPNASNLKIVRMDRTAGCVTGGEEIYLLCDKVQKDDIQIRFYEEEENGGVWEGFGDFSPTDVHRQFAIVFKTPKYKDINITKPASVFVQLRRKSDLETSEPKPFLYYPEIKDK
Sequence of p50p50 homodimer (P19838 7-356): as the sequence (P19838 7-356, chain 2 of 2) above

For the sequence AAGGGAATCCC, the binding signal turned out to be 2.03 z-score with RELARELA (p65 homodimer); 0.857 z-score with p50p50 homodimer; 2.29 z-score with p52p52 homodimer; 1.16 z-score in assay [1]; 1.75 z-score in assay [2]; 1.21 z-score with RELB subunit;p50 subunit. The binding signal was determined as 1.57 z-score in the assay with RELB subunit;p52 subunit, 1.02 z-score in [3] and 1.92 z-score in assay [4].

Consider CAAGAGTCCCC, for which the binding signal with RELARELA (p65 homodimer) was 0.465 z-score; with p50p50 homodimer it was 1.31 z-score; with p52p52 homodimer, 1.01 z-score; in assay [1], 1.4 z-score; in assay [2] it was 1.06 z-score; in the assay with RELB subunit;p50 subunit, 1.44 z-score. Further, the binding signal with RELB subunit;p52 subunit came to 1.28 z-score; in assay [3] it was 0.916 z-score; in [4], 0.77 z-score.

Turning to AAAAGCCTCCT, the binding signal is -1.11 z-score in the assay with RELARELA (p65 homodimer); -1.28 z-score in the assay with p50p50 homodimer; -0.721 z-score in the assay with p52p52 homodimer; -0.959 z-score in assay [1]; -1.07 z-score in assay [2]; -1.23 z-score with RELB subunit;p50 subunit. Besides, the binding signal in the assay with RELB subunit;p52 subunit is -0.999 z-score; in assay [3] it was -1.5 z-score; in [4], -1.03 z-score.

On to AAAGAGACCCT, for which the binding signal with RELARELA (p65 homodimer) is -1.1 z-score; with p50p50 homodimer it was -0.515 z-score; in the assay with p52p52 homodimer, -0.457 z-score; in [1] it was -0.679 z-score; in assay [2] it was -0.542 z-score; with RELB subunit;p50 subunit, -0.626 z-score. Further, the results for the binding signal (with RELB subunit;p52 subunit; in assay [3]; in assay [4]) were -0.766 z-score, -1.12 z-score and -0.688 z-score, respectively.

Regarding CGATAAGCCCC, the binding signal in the assay with RELARELA (p65 homodimer) was -0.417 z-score; in the assay with p50p50 homodimer, 0.756 z-score; with p52p52 homodimer, 0.22 z-score; in assay [1] it was 0.383 z-score; in assay [2], 0.238 z-score; with RELB subunit;p50 subunit, 0.334 z-score. In addition, the binding signal with RELB subunit;p52 subunit came to 0.409 z-score; in [3] it was 0.25 z-score; in [4] it was 0.31 z-score.

CAGTTTGCCCC: the binding signal with RELARELA (p65 homodimer) was determined as 1.6 z-score; with p50p50 homodimer, 0.492 z-score; with p52p52 homodimer, 0.189 z-score; in [1] it was 1.17 z-score; in assay [2], 0.571 z-score; with RELB subunit;p50 subunit, 0.532 z-score. Further, the binding signal with RELB subunit;p52 subunit worked out at 0.563 z-score; in assay [3] it was 1.5 z-score; in assay [4] it was 0.899 z-score.

As for CGGTTATCCCT, the binding signal with RELARELA (p65 homodimer) amounted to 0.134 z-score; with p50p50 homodimer it was 0.215 z-score; in the assay with p52p52 homodimer it was 0.38 z-score; in assay [1], 0.0537 z-score; in assay [2], 0.272 z-score; with RELB subunit;p50 subunit it was 0.229 z-score. Further, the binding signal turned out to be 0.321 z-score in the assay with RELB subunit;p52 subunit, 0.223 z-score in assay [3] and 0.381 z-score in assay [4].

As for GAGTATTTCCC, the binding signal with RELARELA (p65 homodimer) was found to be 2.24 z-score; with p50p50 homodimer, 0.925 z-score; in the assay with p52p52 homodimer, 1.05 z-score; in assay [1], 1.27 z-score; in [2] it was 1.1 z-score; in the assay with RELB subunit;p50 subunit it was 0.527 z-score. Also, the binding signal in the assay with RELB subunit;p52 subunit came to 0.505 z-score; in assay [3], 1.24 z-score; in assay [4], 1.14 z-score.

Turning to AAAATGATCCC, the binding signal in the assay with RELARELA (p65 homodimer) was -0.603 z-score; in the assay with p50p50 homodimer, -0.272 z-score; with p52p52 homodimer, -0.265 z-score; in assay [1], -0.543 z-score; in assay [2], -0.453 z-score; with RELB subunit;p50 subunit it was -0.443 z-score. In addition, the binding signal with RELB subunit;p52 subunit was -0.704 z-score; in [3], -0.71 z-score; in [4] it was -0.512 z-score.

For CGATGGATCCT, the binding signal with RELARELA (p65 homodimer) was -0.596 z-score; with p50p50 homodimer, -1.5 z-score; with p52p52 homodimer it was -0.616 z-score; in assay [1], -1.04 z-score; in assay [2], -1 z-score; with RELB subunit;p50 subunit, -1.33 z-score. Moreover, the values for the binding signal (in the assay with RELB subunit;p52 subunit; in [3]; in [4]) were -1.12 z-score, -1.59 z-score and -1.01 z-score, respectively.

As to AAATACGTCCC, the binding signal was determined as 0.519 z-score with RELARELA (p65 homodimer); 0.264 z-score with p50p50 homodimer; 0.547 z-score in the assay with p52p52 homodimer; 0.144 z-score in [1]; 0.183 z-score in [2]; 0.285 z-score with RELB subunit;p50 subunit. Further, the results for the binding signal (in the assay with RELB subunit;p52 subunit; in [3]; in assay [4]) were 0.334 z-score, 0.368 z-score and -0.029 z-score, respectively.

On to GAATAACTCCT, for which the binding signal with RELARELA (p65 homodimer) was -0.147 z-score; with p50p50 homodimer, -1.37 z-score; with p52p52 homodimer, -0.713 z-score; in assay [1], -0.733 z-score; in [2], -0.946 z-score; with RELB subunit;p50 subunit it was -0.919 z-score. The values for the binding signal (with RELB subunit;p52 subunit; in assay [3]; in [4]) were -0.853 z-score, -0.82 z-score and -0.791 z-score, respectively.

Take AAGAGGTTCCT: the binding signal with RELARELA (p65 homodimer) is 0.0133 z-score; with p50p50 homodimer, -1.79 z-score; in the assay with p52p52 homodimer, -0.462 z-score; in [1], -0.943 z-score; in assay [2] it was -0.822 z-score; in the assay with RELB subunit;p50 subunit, -0.701 z-score. Besides, the binding signal in the assay with RELB subunit;p52 subunit was -0.585 z-score; in assay [3], -1.22 z-score; in [4], -0.637 z-score.

Consider AGGATTTCCCT, for which the binding signal with RELARELA (p65 homodimer) was 1.99 z-score; with p50p50 homodimer, 1.23 z-score; with p52p52 homodimer, 2.18 z-score; in assay [1], 1.44 z-score; in [2], 1.61 z-score; in the assay with RELB subunit;p50 subunit, 1.58 z-score. The binding signal in the assay with RELB subunit;p52 subunit came to 1.91 z-score; in [3], 1.36 z-score; in assay [4], 1.67 z-score.

As for CAATTTATCCT, the binding signal with RELARELA (p65 homodimer) was -0.0381 z-score; with p50p50 homodimer, -0.676 z-score; with p52p52 homodimer, -0.566 z-score; in assay [1], -0.744 z-score; in assay [2], -0.71 z-score; in the assay with RELB subunit;p50 subunit, -0.801 z-score. Moreover, the binding signal in the assay with RELB subunit;p52 subunit is -0.64 z-score; in assay [3] it was -1.1 z-score; in [4], -0.673 z-score.

For the sequence CGAATTCTCCT, the binding signal with RELARELA (p65 homodimer) is -0.00416 z-score; in the assay with p50p50 homodimer, -1.08 z-score; with p52p52 homodimer, -0.594 z-score; in assay [1], -0.48 z-score; in assay [2], -0.707 z-score; with RELB subunit;p50 subunit, -0.948 z-score. Further, the results for the binding signal (with RELB subunit;p52 subunit; in assay [3]; in assay [4]) were -0.835 z-score, -0.873 z-score and -0.63 z-score, respectively.

GAGTGCGCCCC: the binding signal was -0.402 z-score with RELARELA (p65 homodimer); -0.17 z-score in the assay with p50p50 homodimer; -0.0852 z-score with p52p52 homodimer; -0.178 z-score in [1]; 0.0378 z-score in [2]; -0.305 z-score with RELB subunit;p50 subunit. The binding signal with RELB subunit;p52 subunit is -0.0411 z-score; in [3] it was -0.0592 z-score; in [4], -0.0203 z-score.

As for GGGGATTCCCT, the binding signal worked out at 3.57 z-score in the assay with RELARELA (p65 homodimer); 1.37 z-score with p50p50 homodimer; 3.18 z-score with p52p52 homodimer; 2.6 z-score in assay [1]; 3.05 z-score in assay [2]; 2.45 z-score in the assay with RELB subunit;p50 subunit. Further, the binding signal amounted to 2.75 z-score in the assay with RELB subunit;p52 subunit, 2.76 z-score in assay [3] and 3.46 z-score in [4].

Turning to CAGAGCATCCC, the binding signal with RELARELA (p65 homodimer) was -0.631 z-score; in the assay with p50p50 homodimer it was -1.46 z-score; with p52p52 homodimer it was -0.586 z-score; in [1] it was -0.856 z-score; in [2], -1.02 z-score; with RELB subunit;p50 subunit it was -1.02 z-score. Also, the binding signal in the assay with RELB subunit;p52 subunit was -0.893 z-score; in assay [3], -1.22 z-score; in [4], -1 z-score.

AAAATCGCCCT: the binding signal is -0.445 z-score with RELARELA (p65 homodimer); -0.836 z-score in the assay with p50p50 homodimer; -0.395 z-score with p52p52 homodimer; -0.458 z-score in assay [1]; -0.504 z-score in assay [2]; -0.55 z-score in the assay with RELB subunit;p50 subunit. In addition, the values for the binding signal (in the assay with RELB subunit;p52 subunit; in assay [3]; in assay [4]) were -0.442 z-score, -0.504 z-score and -0.384 z-score, respectively.
